Reference: PubChem BioAssay AID504332 (National Center for Advancing Translational Sciences (NCATS), 2011)
The whole screen tested about 350,000 compounds, of which about 31,000 (8.9%) were called active. About 15% were inconclusive and are not listed. Calls come from the whole dose curve; as a rule, active = well fitted inhibition curve with a large enough effect; inconclusive = small, poorly fitted or top-dose-only effect; inactive = no such curve, though single readings can be large or run the other way. What follows is part of a selection rich in actives, with near analogues and random picks from the rest. Entries that show only a call come without a potency.

target: Histone-lysine N-methyltransferase EHMT2 (Homo sapiens) (UniProt Q96KQ7); experiment: qHTS Assay for Inhibitors of Histone Lysine Methyltransferase G9a; settings: G9a H3K9 monomethylation, AlphaScreen, 2 h; series mostly up to 59 µM; note: nearly all actives have a fitted effect of over 75% in size
Sequence (Q96KQ7 913-1193 limits assumed): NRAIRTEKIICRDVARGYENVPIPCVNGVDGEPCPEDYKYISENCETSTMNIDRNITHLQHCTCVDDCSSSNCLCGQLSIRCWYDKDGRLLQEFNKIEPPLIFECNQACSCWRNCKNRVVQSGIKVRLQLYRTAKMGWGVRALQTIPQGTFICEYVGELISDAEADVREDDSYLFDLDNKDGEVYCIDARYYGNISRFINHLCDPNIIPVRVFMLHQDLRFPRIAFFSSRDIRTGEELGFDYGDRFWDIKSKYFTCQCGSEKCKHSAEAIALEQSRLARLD
How it was run: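 AlphaScreen read-out: biotin-H3K9 peptide (500 nM) methylation by 20 nM enzyme with 20 uM SAM, 2 h at room temperature after 15 min compound preincubation; anti-monomethyl H3K9 antibody plus donor/acceptor beads, 10 min dark.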
Potency is the fitted concentration of half-maximal effect.

| Compound | Potency | activity, negative = inhibition |
| --- | --- | --- |
| CC1(C)O[C@@H]2[C@H](O1)[C@@H](COS(=O)(=O)O)O[C@H]2n1ccc(=O)[nH]c1=O |  | 2.02% [at 2.33 µM] (inactive) |
| O=C(NCCCc1ccccc1)c1cc(COc2c(F)cccc2F)on1 |  | 178% [at 102 µM] (inactive) |
| Cc1nc2ccccc2n1CC(=O)N/N=C/c1cccnc1 | inactive |  |
| Oc1ccccc1N1CCN(C(=S)NCc2ccccc2)CC1 | 31.6 µM (active) |  |
| Cc1ccc(NC(=O)Nc2cc(-c3ccccc3)nn2C)cc1Cl |  | 4.64% [at 102 µM] (inactive) |
| O=C(CNC(=O)C1COc2ccccc2O1)N/N=C/c1cc(Br)c(O)c(Br)c1 (stereo not drawn) | 89.1 µM (active) |  |
| Cc1ccc(NC(=O)COC(=O)CCc2nc3ccccc3n2-c2ccccc2)c(C)c1 | inactive |  |
| CCOc1ncccc1C(=O)Nc1ccc(S(=O)(=O)Nc2nc(C)cc(C)n2)cc1 |  | 108% [at 12.7 µM] (inactive) |
| COc1ccc(NS(=O)(=O)c2cccc(C(=O)NCCc3ccc(S(N)(=O)=O)cc3)c2)cc1 |  | 9.68% [at 12.7 µM] (inactive) |
| O=C1CC(c2ccc(F)cc2F)c2cc3c(cc2N1)OCO3 (stereo not drawn) | inactive |  |
| CC1Cc2cc(/C(O)=C3\C(=O)C(=O)N(CCN4CCOCC4)C3c3ccccc3F)ccc2O1 (stereo not drawn) | inactive |  |
| O=C(Oc1ccc(Br)cc1C(=S)N1CCOCC1)c1cccc([N+](=O)[O-])c1 | 7.08 µM (active) |  |
| CC1CCN(c2nc3ccc(C(=O)N4CCN(c5ccccc5)CC4)cc3s2)CC1 | inactive |  |
| O=C(Nc1nnc(S(=O)(=O)N2CCOCC2)s1)c1cccc(Br)c1 | inactive |  |
| CC(C)N(C(=O)Cn1c(SCC(=O)N2CCN(c3ccccc3)CC2)nc2ccccc21)C(C)C | inactive |  |
| COC(=O)c1ccc(/C=N/OCC(=O)Nc2cc(F)ccc2F)cc1 | inactive |  |
| CC1CN(c2cc(=O)n(Cc3ccc(F)cc3)c(=O)[nH]2)CC(C)O1 (stereo not drawn) | inactive |  |
| Brc1cccc(-c2nnn3c2nc(NC2CCCCC2)c2ccccc23)c1 | inactive |  |
| O=C(O)c1ccc(/C=N/NC(=O)c2ccc(Br)cc2)cc1 | inactive |  |
| Cc1ccc(NC(=O)CN2C(=O)CC(C)Sc3ccccc32)c(C)c1 (stereo not drawn) | inactive |  |
| O=C(CCCCCn1c(=S)[nH]c2ccsc2c1=O)NC1CCCCC1 | 10 µM (active) |  |
| O=C(Nc1cccc(-c2nc3ccccc3o2)c1)c1cccc(Br)c1 | inactive |  |
| Cc1cccc(NC(=S)Nc2ccc(Br)cc2)c1 | inactive |  |
| O=C(/C=C/c1ccc(N2CCOCC2)cc1)c1ccccc1 | inactive |  |

| Compound | Potency | activity, negative = inhibition |
| --- | --- | --- |
| CCCS(=O)(=O)Nc1c(C(=O)O)[nH]c2ccccc12 | 39.8 µM (active) |  |
| O=C(CCCN1C(=O)/C(=C/c2ccco2)SC1=S)Nc1ccccc1 | inactive |  |
| O=C(O)c1ccc(NS(=O)(=O)c2ccc3c(c2)C(=O)c2cc(S(=O)(=O)Nc4ccc(C(=O)O)cc4)ccc2-3)cc1 | 50.1 µM (active) |  |
| COc1ccc(-c2nc3nc(C)cc(C)n3c2Nc2c(C)cccc2C)cc1 | inactive |  |
| COC(=O)c1ccc(COC(=O)C2CCN(S(=O)(=O)c3c(Cl)cccc3Cl)CC2)o1 | 35.5 µM (active) |  |
| CC(C)c1ccc2oc(=O)cc(CN3CCN(Cc4ccccc4)CC3)c2c1 | 50.1 µM (active) |  |
| COc1cccc(-c2nc(CS(=O)(=O)CC(=O)NCCc3ccc(OC)c(OC)c3)c(C)o2)c1 | inactive |  |
| O=C(CNC(=O)c1ccccc1Br)NCCSc1ccc(Br)cc1 | inactive |  |
| CCc1nc(C)cn1S(=O)(=O)c1cc([N+](=O)[O-])ccc1Cl | inactive |  |
| Fc1cccc(-n2ncc3c2ncn2nc(-c4ccccc4Cl)nc32)c1 | inactive |  |
| O=C(c1cc(-c2ccco2)nc2ccccc12)N(Cc1nnc(-c2ccc(Cl)cc2)o1)C1CC1 | 5.01 µM (active) |  |
| FC(F)(F)C1CCCN(c2nsc3ccccc23)C1 (stereo not drawn) | 1.12 µM (active) |  |
| Cn1cccc1C(=O)N1CCc2ccccc2C1 | 2 µM (active) |  |
| FC(F)(F)c1nc2ccccc2nc1N/N=C/c1ccc(Cl)cc1 | inactive |  |
| O=C(Nc1ccc2c(c1)OCCO2)c1ccc(Cl)c(S(=O)(=O)N2CCCCC2)c1 |  | -22.9% [at 12.7 µM] (inactive) |
| CC(c1ccccn1)N(C)C(=O)c1ccc2nc(Cc3cccc(Cl)c3)oc2c1 (stereo not drawn) | inactive |  |
| Cc1ccc2oc(C(=O)Nc3ccc(S(=O)(=O)N4CCCCCC4)cc3)cc(=O)c2c1 | inactive |  |
| Cc1ccc(-n2c(=O)c3cccnc3n2CC(=O)Nc2ccccc2C(F)(F)F)cc1C | inactive |  |
| CC(C)C(=O)Nc1nc2c(s1)CC(C(C)(C)C)CC2 (stereo not drawn) | inactive |  |
| O=c1oc2ccccc2cc1-c1csc(Nc2ccc(O)cc2)n1 | 12.6 µM (active) |  |
| O=C(CN1CCN(c2ccc(Cl)cc2)CC1)N1CCCC1 | inactive |  |
| CC(=O)N/C(=C\c1ccccc1)C(=O)OC(C)C(=O)N(C)c1ccccc1 (stereo not drawn) | inactive |  |
| COCCCNC(=O)C1CC(=O)N(CCc2ccc(F)cc2)C1 (stereo not drawn) | inactive |  |
| Cn1c2cc(B(O)O)sc2c2cnn(Cc3ccccc3F)c(=O)c21 |  | 0.244% [at 12.7 µM] (inactive) |

| Compound | Potency | activity, negative = inhibition |
| --- | --- | --- |
| CCN1CCc2nc3sc(C(=O)Nc4ccccc4OC(F)(F)F)c(N)c3cc2C1 | 14.1 µM (active) |  |
| O=C(CNC(=O)c1ccccc1Br)NNC(=O)c1cccs1 | inactive |  |
| O=C(NCC(=O)N(CC1CCCO1)C(C(=O)NC1CCCCC1)c1ccccc1)c1ccco1 (stereo not drawn) | inactive |  |
| Cc1cccc(OCC(=O)NCCCNC(=O)c2ccccn2)c1 |  | 15.8% [at 102 µM] (inactive) |
| Cn1nccc1/C=N\NC(=O)c1ccc(Cl)cc1 |  | 19.2% [at 102 µM] (inactive) |
| CCCN(CCC)CCCNC(=O)Cn1cc2c(n1)-c1c(oc(C(=O)N3CCCC3)c1C)CC2 | inactive |  |
| Cc1ccc(S(=O)(=O)N(CC(=O)Nc2ccc(Cl)cc2Cl)c2ccccc2C)cc1 | inactive |  |
| CC(C)NC(=O)CSc1ccccc1C(=O)NCc1ccc2c(c1)OCO2 | inactive |  |
| Cc1ccc(C)c(N2CCN(CCCNC(=O)Nc3ccc(Cl)cc3)CC2)c1 | inactive |  |
| C/C(=N\Nc1ccc(S(N)(=O)=O)cc1[N+](=O)[O-])c1cccs1 | 25.1 µM (active) |  |
| Cc1ccc(S(=O)(=O)CCC(=O)OCC(=O)N(C)C2CCS(=O)(=O)C2)cc1 (stereo not drawn) | inactive |  |
| CCOC(=O)CSc1ncc(-c2cccc(Cl)c2)cn1 |  | 115% [at 102 µM] (inactive) |
| COc1ccc(C(CC(=O)Nc2ccc(C)cc2)NC(=O)C(F)(F)F)cc1 (stereo not drawn) | 79.4 µM (active) |  |
| Cc1ccc(NC(=O)c2ccccn2)cc1S(=O)(=O)N1CCOCC1 | inactive |  |
| C=CCO/N=C/C1=C(O)C(C(=O)OC)C(C)(C)CC1=O (stereo not drawn) | 15.8 µM (active) |  |
| Cc1nc(SCC(=O)Nc2ccc(C(=O)O)cc2)n[nH]1 | inactive |  |
| N#Cc1ccc(C(c2nnnn2CCc2ccccc2)N2CCCCCC2)cc1 (stereo not drawn) | inactive |  |
| Cn1c(COc2ccccc2C(C)(C)C)nc2ccccc21 | inactive |  |
| O=C(CN1CCOCC1)Nc1ccccc1 |  | 41.4% [at 12.7 µM] (inactive) |
| O=C(CC1SC(=Nc2ccccc2)N(Cc2ccccn2)C1=O)Nc1cccc(Cl)c1 (stereo not drawn) | 8.91 µM (active) |  |
| O=C(Cn1ncc2c3ccccc3n(Cc3ccccc3)c2c1=O)NC1CCCCCC1 | inactive |  |
| COc1ccc(C2=NS(=O)(=O)N(C)C(C(=O)N(C)Cc3ccccc3)=C2)cc1 |  | 5.73% [at 12.7 µM] (inactive) |
| Cc1cc(C)cc(NS(=O)(=O)c2cc3c(cc2C)NC(=O)CO3)c1 | inactive |  |
| Cc1cccc(-n2cnc(C(=O)NNC(=S)Nc3ccccc3)c2)n1 | 28.2 µM (active) |  |

| Compound | Potency | activity, negative = inhibition |
| --- | --- | --- |
| CN(C)CCn1c2c(c(SCC(=O)NCc3ccccc3)nc1=O)CCC2 |  | -1.82% [at 102 µM] (inactive) |
| Cc1ccc(OCC(=O)Nc2nnc(-c3ccco3)s2)cc1 | inactive |  |
| CC1CC(C)CN(c2ccc(S(=O)(=O)N3CCOCC3)cc2)C1 (stereo not drawn) |  | -7.51% [at 12.7 µM] (inactive) |
| COc1ccc(C2C(=O)N(C3CCCCCC3)CC(=O)N2CCc2ccc(Cl)cc2)cc1OC (stereo not drawn) | inactive |  |
| Cc1ccc(C(=O)NC(=S)NCCN2CCOCC2)cc1 | inactive |  |
| COc1ccc(S(=O)(=O)N2CCCCC2)cc1C(=O)NC1CCS(=O)(=O)C1 (stereo not drawn) | inactive |  |
| c1ccc(COc2nsnc2N2CCOCC2)cc1 | 14.1 µM (active) |  |
| O=C(Cc1ccccc1)NNS(=O)(=O)c1ccc([N+](=O)[O-])cc1 | inactive |  |
| Cc1ccccc1OCc1nc2c3cnn(-c4ccccc4F)c3ncn2n1 | inactive |  |
| CCOC(=O)C1CCN(c2nc3c(S(=O)(=O)c4ccc(CC)cc4)nnn3c3ccc(Cl)cc23)CC1 | inactive |  |
| O=C(CSCc1cnn(-c2ccccc2)c1-n1cccc1)NCc1ccc(Cl)cc1 | inactive |  |
| CC1CCCC(NC(=O)CSc2nccn2C)C1C (stereo not drawn) | 15.8 µM (active) |  |
| O=C(Nc1ccc(N2CCN(C(=O)c3ccccc3)CC2)c(Cl)c1)c1cccnc1 | inactive |  |
| COCC1CCN(C(=O)CCc2nnc(C3(c4ccc(Cl)cc4)CCC3)o2)C1 (stereo not drawn) | inactive |  |
| CCC(C(=O)Nc1ccc(C(C)C)cc1)c1ccccc1 (stereo not drawn) | inactive |  |
| CCCCCc1c(C)nc(N2CCN(Cc3ccc4c(c3)OCO4)CC2)[nH]c1=O | inactive |  |
| O=C(OCN1C(=O)c2ccccc2C1=O)/C(=C\c1ccco1)NC(=O)c1ccccc1 | inactive |  |
| Cc1ccc(F)cc1NC(=O)c1cccc(N(C)C)c1 | inactive |  |
| CCOC(=O)c1c(SCC(=O)Nc2cccc(C)c2C)nc(=O)[nH]c1C | inactive |  |
| CCc1ccc(NC(=O)CSc2nc3c([nH]c4ccccc43)c(=O)n2-c2cccc(OC)c2)cc1 | inactive |  |
| CCn1cc(C(=O)NCCCN2CCCCCC2)c(=O)c2cc(S(=O)(=O)N3CCc4ccccc4C3)ccc21 | 31.6 µM (active) |  |
